Test results from PubChem BioAssay (NCATS).
Records with an inconclusive call do not appear. The source made the active and inactive calls. Unless noted, the call rests on the fitted dose curve; in most records, active means well fitted inhibition curve with a large enough effect; inconclusive means small, poorly fitted or top-dose-only effect; inactive means flat fitted curve, though single readings scatter.

Experiments:
[1] = qHTS drug screen for cell cycle checkpoint inhibitors in PARPi-resistant BRCA-mutant ovarian cancer cell lines. (AID 1963452; calls by dose curve); details: PEO1/OlaR viability, CellTiter-Glo luminescence, 96 h, stronger effect = lower value
How it was run: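 PEO1, PEO4 and PEO1/OlaR ovarian cancer cells, 600 per well, exposed 96 h at 37C to a dilution series. Viability read by CellTiter-Glo luminescence, normalized to DMSO and empty wells; activity summarized as Z-AUC.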

[2] = qHTS profiling for inhibitors of Plasmodium falciparum proliferation (AID 504749); further: nearly all actives have a fitted effect of over 60% in size; further: potency means the concentration at half of the fitted maximal effect;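 on activity, negative = inhibition: 0% = DMSO vehicle and full inhibition = artemisinin control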; details: P. falciparum in erythrocytes, SYBR Green DNA, 72 h, at 28.7 µM (top of the series)
How it was run: (§1)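 Readout was DNA-dye fluorescence from lysed cultures, ex 485/em 535 nm. Parasitized red cells had grown 72 h with compound; data scaled between 0.29 uM artemisinin and DMSO wells and corrected using vehicle-only plates.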

[3] = test system: 3D7; assay: as above; details: P. falciparum in erythrocytes, SYBR Green DNA, 72 h; series mostly up to 28.7 µM
How it was run: as §1

[4] = test system: 7G8; assay: as above; details: P. falciparum in erythrocytes, SYBR Green DNA, 72 h; series mostly up to 28.7 µM
How it was run: as §1

[5] = test system: AA1029; assay: as above; details: P. falciparum in erythrocytes, SYBR Green DNA, 72 h; series mostly up to 28.7 µM
How it was run: as §1

[6] = test system: AS120; assay: as above; details: P. falciparum in erythrocytes, SYBR Green DNA, 72 h; series mostly up to 28.7 µM
How it was run: as §1

[7] = test system: ATS189; assay: as above; details: P. falciparum in erythrocytes, SYBR Green DNA, 72 h; series mostly up to 28.7 µM
How it was run: as §1

[8] = test system: ATS95; assay: as above; details: P. falciparum in erythrocytes, SYBR Green DNA, 72 h; series mostly up to 28.7 µM
How it was run: as §1

[9] = test system: C2A; assay: as above; details: P. falciparum in erythrocytes, SYBR Green DNA, 72 h; series mostly up to 28.7 µM
How it was run: as §1

[10] = test system: CP185; assay: as above; details: P. falciparum in erythrocytes, SYBR Green DNA, 72 h; series mostly up to 28.7 µM
How it was run: as §1

[11] = test system: CP191; assay: as above; details: P. falciparum in erythrocytes, SYBR Green DNA, 72 h; series mostly up to 28.7 µM
How it was run: as §1

[12] = test system: CP192; assay: as above; details: P. falciparum in erythrocytes, SYBR Green DNA, 72 h; series mostly up to 28.7 µM
How it was run: as §1

[13] = test system: CP194; assay: as above; details: P. falciparum in erythrocytes, SYBR Green DNA, 72 h; series mostly up to 28.7 µM
How it was run: as §1

[14] = test system: CP201; assay: as above; details: P. falciparum in erythrocytes, SYBR Green DNA, 72 h; series mostly up to 28.7 µM
How it was run: as §1

[15] = test system: CP211; assay: as above; details: P. falciparum in erythrocytes, SYBR Green DNA, 72 h; series mostly up to 28.7 µM
How it was run: as §1

[16] = test system: CP215; assay: as above; details: P. falciparum in erythrocytes, SYBR Green DNA, 72 h; series mostly up to 28.7 µM
How it was run: as §1

[17] = test system: CP217; assay: as above; details: P. falciparum in erythrocytes, SYBR Green DNA, 72 h; series mostly up to 28.7 µM
How it was run: as §1

[18] = test system: CP237; assay: as above; details: P. falciparum in erythrocytes, SYBR Green DNA, 72 h; series mostly up to 28.7 µM
How it was run: as §1

[19] = test system: CP203; assay: as above; details: P. falciparum in erythrocytes, SYBR Green DNA, 72 h; series mostly up to 28.7 µM
How it was run: as §1

[20] = measured here: PEO1 parental Z-AUC

CC(C)CC(N(C)C)C1(c2ccc(Cl)cc2)CCC1 (configuration not stated)
0.647: Z-AUC ([1]; measured here: PEO4 Z-AUC)
inactive: Z-AUC [1] 0.505 | activity, negative = inhibition ([2]; parasite line A) 6.97% | activity, negative = inhibition ([2]; parasite line B) 4.99% | Potency [3] | Potency [4] | Potency [5] | Potency [6] | Potency [7] | Potency [8] | Potency [9] | Potency [10] | Potency [11] | Potency [12] | Potency [13] | Potency [14] | Potency [15] | Potency [16] | Potency [17] | Potency [18]
0.684: Z-AUC [1, 20]

Cn1c(CCCC(=O)O)nc2cc(N(CCCl)CCCl)ccc21
1.56: Z-AUC [1, 20]
2.09: Z-AUC ([1]; measured here: PEO4 Z-AUC)
inactive: Z-AUC [1] 2 | activity, negative = inhibition ([2]; parasite line A) -26.2% | activity, negative = inhibition ([2]; parasite line B) 3.04% | Potency [3] | Potency [5] | Potency [6] | Potency [7] | Potency [8] | Potency [9] | Potency [10] | Potency [11] | Potency [12] | Potency [13] | Potency [14] | Potency [15] | Potency [16] | Potency [17] | Potency [18]

COC[C@@H](NC(C)=O)C(=O)NCc1ccccc1
-0.684: Z-AUC ([1]; measured here: PEO4 Z-AUC)
inactive: Z-AUC [1] -0.757
0.116: Z-AUC [1, 20]

Cc1cc(SCc2sc(-c3ccc(C(F)(F)F)c(F)c3)nc2C)ccc1OCC(=O)O
-0.906: Z-AUC [1, 20]
inactive: Z-AUC [1] -0.925
-0.303: Z-AUC ([1]; measured here: PEO4 Z-AUC)

COc1ccc(C(=O)c2c(C)n(CCN3CCOCC3)c3ccccc23)cc1
-0.45: Z-AUC [1, 20]
inactive: Z-AUC [1] 0.0561 | activity, negative = inhibition ([2]; parasite line A) -0.832% | activity, negative = inhibition ([2]; parasite line B) 8.06% | Potency [3] | Potency [5] | Potency [6] | Potency [7] | Potency [8] | Potency [9] | Potency [10] | Potency [11] | Potency [12] | Potency [13] | Potency [14] | Potency [15] | Potency [16] | Potency [17] | Potency [18]
-1.01: Z-AUC ([1]; measured here: PEO4 Z-AUC)
active: Potency [4] 12.6 µM

N[C@@H](Cc1ccc(N(CCCl)CCCl)cc1)C(=O)O
-0.257: Z-AUC [1, 20]
-0.0487: Z-AUC ([1]; measured here: PEO4 Z-AUC)
active: Potency [4] 11.2 µM
inactive: Z-AUC [1] -0.14 | Potency [12] | Potency [14] | Potency [19] | Potency [15] | Potency [16]

C=C1C[C@@H]2[C@H](CC[C@]3(C)C(=O)CC[C@@H]23)[C@@]2(C)C=CC(=O)C=C12
1.01: Z-AUC ([1]; measured here: PEO4 Z-AUC)
0.968: Z-AUC [1, 20]
inactive: Z-AUC [1] 1.28

O=C1CC[C@@]2(O)[C@H]3Cc4ccc(O)c5c4[C@@]2(CCN3CC2CC2)[C@H]1O5
inactive: Z-AUC [1] -0.771
-0.291: Z-AUC [1, 20]
-0.633: Z-AUC ([1]; measured here: PEO4 Z-AUC)

C[C@]12CCC(=O)C(O)=C1CC[C@@H]1[C@@H]2CC[C@]2(C)C(=O)CC[C@@H]12
1.06: Z-AUC ([1]; measured here: PEO4 Z-AUC)
1.02: Z-AUC [1, 20]
inactive: Z-AUC [1] 0.873

NN=C(N)N
0.584: Z-AUC ([1]; measured here: PEO4 Z-AUC)
0.529: Z-AUC [1, 20]
inactive: Z-AUC [1] 0.673 | activity, negative = inhibition ([2]; parasite line A) -1.43% | activity, negative = inhibition ([2]; parasite line B) 11.2% | Potency [3] | Potency [4] | Potency [5] | Potency [6] | Potency [7] | Potency [8] | Potency [9] | Potency [10] | Potency [11] | Potency [12] | Potency [13] | Potency [14] | Potency [15] | Potency [16] | Potency [17] | Potency [18]
